The structures appear in SMILES notation. The panel holds about 83,000 compounds, 20% with a hit somewhere; the sample as a whole holds those more often.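 Treatment: one concentration, 48 hours, 96-well format. Scoring: percent growth, with anything below 10 considered active.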 Unmarked numbers belong to inactive results. Calls of active or inactive are those of the source.

Growth data for 37 molecules are collected here from PubChem BioAssay (NCI).

For the first experiment, the system named is SNB-19 CNS. Briefly: NCI-60 one-dose screen, 48 h (100 = growth as untreated, 0 = no growth, -100 = all killed). The note with it: 10 µM.
`CCCCCCCNc1nc(C=O)ncc1-c1ccc(C(F)(F)F)cc1`: the growth is 91.1%.
`C#Cc1ccc(-n2c(/C=C/c3ccc4ccccc4n3)nc3ncccc3c2=O)cc1`: the growth was -0.995% (active).
Turning to `O=C1c2ccc3c4c(ccc(c24)C(=O)N1CCNCc1ccccc1)C(=O)N(CCNCc1ccccc1)C3=O`, the growth is 8.03% (active).
For the molecule `CCN(CC)Cc1cc(Nc2ccnc3cc(Cl)ccc23)ccc1OC`, the growth was 94.1%.
For `Nc1ccc2c(c1)C1(CCC2)NC(=O)NC1=O` (stereo not given), the growth was 96.6%.
Turning to `O=C(Nc1cccc(Cl)c1)Nc1nccs1`, the growth is 83.4%.
In the case of `O=C1NC(=O)N(Cc2ccccc2)CC1Br` (stereo not given), the growth is 90.6%.
The same measure, in the same setting: the result for `COc1cc(C(=O)N2CCN(c3ccccc3OC)CC2)c(N)cc1OCCCN1CCN(c2ccccc2OC)CC1` reads 104%; that for `CN(C)CCN=c1nc2c(c(N)n1-c1ccccc1)c(=S)n(-c1ccccc1)c(=S)n2-c1ccccc1`, 26.1%; that for `CCOC(=O)c1ccc(NC(=O)Nc2ncc(Cl)cc2Cl)cc1`, 106%.
Turning to `CC(=O)N(C)c1ccc(Nc2ccc(Nc3ccc(N(C)C(C)=O)cc3)c3c2C(=O)c2ccccc2C3=O)cc1`, the growth is 88.4%.
As for `COc1cc(Cl)cc(-c2nn(-c3cccc(NC(=O)Nc4ccc(Cl)c(Cl)c4)c3)cc2-c2ccncc2)c1`, the growth is 17.8%.
The same measure, in the same setting: then `CC1=C(N2CCOCC2)C(N2CCOCC2)=C(C)C(=O)C1=O`, with 103%; and `COc1ccc(CN2CCC(N3CCCC3=O)c3cc(Cl)ccc32)cc1` (stereo not given), with 99.5%; and `COc1ccc(-c2nn(-c3cccc(NC(=O)Nc4cc(C(F)(F)F)cc(C(F)(F)F)c4)c3)cc2-c2ccncc2)cc1Cl`, with 30.2%.
Consider `COc1ccc(N=C2C(=Nc3ccc(OC)cc3)N(c3ccc(N(C)C)cc3)C(=S)N2c2ccc(OC)cc2)cc1`, for which the growth was 75.1%.
Take `COc1cc2nc(Nc3cccc(NC(C)=O)c3)nc(N)c2cc1OC`: the growth was 103%.
For the molecule `O=C(c1cccs1)c1ccccc1Cc1ccccc1`, the growth was 90.4%.
On the same count and under the same terms, then `COc1ccc(-c2ccc(-c3ccc(C(=N)N)cn3)o2)cc1`, with 91.5%; and `COc1ccc(Nc2ccnc(NCCNc3ccnc4cc(Cl)ccc34)n2)cc1`, with 67.4%; and `O=C(Nc1ccc(Cl)c([N+](=O)[O-])c1)Nc1nc2ccccc2s1`, with 84.2%.
Consider `O=C1N=NC2=C1c1c3ccccc3c(O)n1CC2`, for which the growth is 96.3%.
Still for that read-out and setting: then `CS(=O)(=O)Nc1cccc(-c2cc(-c3ccccc3Cl)c(C#N)c(N)n2)c1`, with 49%.
On the same count and under the same terms, then `N#Cc1ncc(-c2ccc(C(F)(F)F)cc2)c(NCc2cc(C(F)(F)F)cc(C(F)(F)F)c2)n1`, with 29.8%.

A further experiment deals with U251 CNS. The description is as above. The note with it: 10 µM.
Turning to `CCCCCCCNc1nc(C=O)ncc1-c1ccc(C(F)(F)F)cc1`, the growth was 86.1%.
Turning to `C#Cc1ccc(-n2c(/C=C/c3ccc4ccccc4n3)nc3ncccc3c2=O)cc1`, the growth was -57.6% (active).
Still for that read-out and setting: then `O=C1c2ccc3c4c(ccc(c24)C(=O)N1CCNCc1ccccc1)C(=O)N(CCNCc1ccccc1)C3=O`, with -46.3% (active).
In the case of `CCN(CC)Cc1cc(Nc2ccnc3cc(Cl)ccc23)ccc1OC`, the growth is 82%.
As to `Nc1ccc2c(c1)C1(CCC2)NC(=O)NC1=O` (stereo not given), the growth was 91.5%.
For `O=C(Nc1cccc(Cl)c1)Nc1nccs1`, the growth is 94.1%.
For `O=C1NC(=O)N(Cc2ccccc2)CC1Br` (stereo not given), the growth was 59.6%.
For `COc1cc(C(=O)N2CCN(c3ccccc3OC)CC2)c(N)cc1OCCCN1CCN(c2ccccc2OC)CC1`, the growth is 96.6%.
Regarding `CN(C)CCN=c1nc2c(c(N)n1-c1ccccc1)c(=S)n(-c1ccccc1)c(=S)n2-c1ccccc1`, the growth was 2.1% (active).
Consider `CCOC(=O)c1ccc(NC(=O)Nc2ncc(Cl)cc2Cl)cc1`, for which the growth was 99.2%.
`CN(C)N=Nc1nn(C(=O)Nc2ccc(Cc3ccccc3)cc2)c2ccccc12`: the growth was 67.9%.
Regarding `CC(=O)N(C)c1ccc(Nc2ccc(Nc3ccc(N(C)C(C)=O)cc3)c3c2C(=O)c2ccccc2C3=O)cc1`, the growth is 77.3%.
As to `CCOC(=O)C1(CC(C)C)CCOC1=O` (stereo not given), the growth was 95.2%.
Take `COc1ccc2c(c1)nc(N)c1c3cccnc3cn21`: the growth was 12.7%.
As for `CSCCCNC(=O)c1ccc2c(c1)/C(=C/c1[nH]c(C)cc1C)C(=O)N2`, the growth is 43.6%.
As for `COc1cc(Cl)cc(-c2nn(-c3cccc(NC(=O)Nc4ccc(Cl)c(Cl)c4)c3)cc2-c2ccncc2)c1`, the growth was 3.01% (active).
As for `CC1=C(N2CCOCC2)C(N2CCOCC2)=C(C)C(=O)C1=O`, the growth was 101%.
As for `COc1cc(-c2nc(Nc3nc4ccccc4s3)[nH]c(=O)c2C#N)cc(OC)c1O`, the growth is 105%.
Same read-out and setting: the result for `COc1ccc(CN2CCC(N3CCCC3=O)c3cc(Cl)ccc32)cc1` (stereo not given) reads 105%; that for `CC(=O)O[C@]1(C)CC[C@H]2[C@H](CNCCc3ccc(Cl)cc3)C(=O)O[C@@H]2C2=C(C)C(=O)C[C@H]21`, 91.3%; that for `CN(CCc1ccccn1)c1ccccc1`, 96.4%.
Same read-out and setting: then `COc1ccc(N=C2C(=Nc3ccc(OC)cc3)N(c3ccc(N(C)C)cc3)C(=S)N2c2ccc(OC)cc2)cc1`, with 49.3%; and `COc1cc2nc(Nc3cccc(NC(C)=O)c3)nc(N)c2cc1OC`, with 94.7%.
Regarding `C#Cc1ccc(-n2c(/C=C/c3ccc(Cl)c(F)c3)nc3ncccc3c2=O)cc1`, the growth was -53.9% (active).
For `COc1cccc(Cn2c(-c3nonc3N)nc3ccccc32)c1`, the growth is 18.4%.
As for `c1ccc([I+]c2ccccc2)cc1`, the growth is 70.9%.
Turning to `O=C(c1cccs1)c1ccccc1Cc1ccccc1`, the growth is 92.5%.
Regarding `COc1ccc(-c2ccc(-c3ccc(C(=N)N)cn3)o2)cc1`, the growth was 76.3%.
With `Nc1c(C(=O)Nc2cccc3ccccc23)sc2nc3c(cc12)C(=O)CCC3`, the growth was 15.2%.
Regarding `COc1ccc(Nc2ccnc(NCCNc3ccnc4cc(Cl)ccc34)n2)cc1`, the growth was 59.1%.
Same read-out and setting: the result for `O=C(Nc1ccc(Cl)c([N+](=O)[O-])c1)Nc1nc2ccccc2s1` reads 84%; that for `COc1cc(C(=O)/C=C/c2cc(-c3cc(OC)c(OC)c(OC)c3)n[nH]2)cc(OC)c1OC`, -57.9% (active); that for `CC(=O)N1C/C(=C/c2ccc(Cl)cc2)C(=O)/C(=C/c2ccc(Cl)cc2)C1`, -76.8% (active).
Same read-out and setting: then `O=C1N=NC2=C1c1c3ccccc3c(O)n1CC2`, with 105%.
In the case of `CS(=O)(=O)Nc1cccc(-c2cc(-c3ccccc3Cl)c(C#N)c(N)n2)c1`, the growth is 24.7%.
Turning to `N#Cc1ncc(-c2ccc(C(F)(F)F)cc2)c(NCc2cc(C(F)(F)F)cc(C(F)(F)F)c2)n1`, the growth was 27.3%.
